The source made the active and inactive calls.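 How the source made its calls, unless noted: active means visual image review flags a hit and inhibition of aggregation exceeds 20%; inconclusive means visual hit but inhibition at or below 20%; inactive means no hit on visual image review.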
Key:
[1] = inhibitors of TNFa-induced NFkB p65 translocation, primary screen, imaging, HUVEC, MLSMR starter and 10KST1 sets (AID 438;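 active means inhibition above 20% together with a positive visual image hit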;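 further: compound added about 3h40 before a 20 min TNFalpha stimulation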;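 on inhibition: signal is the nuclear over cytoplasmic p65 intensity ratio per well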); conditions: HUVEC TNFa-induced p65 nuclear translocation; cell count: measured here: nuclei count (cytotoxicity indicator), at 2.08 µM unless noted; inhibition: at 2 µM, stronger effect = higher value unless noted
[2] = inhibitors of mutant huntingtin aggregation, primary screen, imaging, exon1htt(103Q)mCFP cells, high-content imaging (AID 483); conditions: exon1htt(103Q)mCFP cell line, aggregate imaging, at 2 µM; inhibition of aggregation: stronger effect = higher value; nuclei count: measured here: cell count, toxicity;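 further: compound exposure lasted 3 days before fixation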;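 on nuclei count: percent of the per-plate median nuclei count of sample wells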
[3] = inhibitors of E-selectin induction by TNFa, primary screen, imaging, HUVEC, immunofluorescence, MLSMR starter and 10KST1 sets (AID 487;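 active means visually confirmed hit in the image check and inhibition above 20%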;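 on inhibition: signal is fraction of cell area covered by stained E-selectin grains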;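 on nuclei count: 100% = median nuclei count of all wells on the same plate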); conditions: HUVEC TNFalpha-induced E-selectin immunofluorescence imaging, at 2 µM; inhibition: stronger effect = higher value; nuclei count: measured here: cell number, toxicity
[4] = target: Voltage-gated potassium channel subunit beta-2 (Rattus norvegicus) (UniProt P62483); test: KvBeta enzyme negative modulators, primary screen, biochemical, NADPH fluorescence (AID 622;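 active means fluorescence slope higher than the sample average by over 3 SD, cut at about -0.22 in these data, passing the limit was not always enough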;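 further: slope of raw intensity against log time taken from 70 to 1610 s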); conditions: recombinant KvBeta, 4-cyanobenzaldehyde reduction, at 10 µM, stronger effect = higher value
Voltage-gated potassium channel subunit beta-2 (Rattus norvegicus), sequence (P62483 whole entry, looked up): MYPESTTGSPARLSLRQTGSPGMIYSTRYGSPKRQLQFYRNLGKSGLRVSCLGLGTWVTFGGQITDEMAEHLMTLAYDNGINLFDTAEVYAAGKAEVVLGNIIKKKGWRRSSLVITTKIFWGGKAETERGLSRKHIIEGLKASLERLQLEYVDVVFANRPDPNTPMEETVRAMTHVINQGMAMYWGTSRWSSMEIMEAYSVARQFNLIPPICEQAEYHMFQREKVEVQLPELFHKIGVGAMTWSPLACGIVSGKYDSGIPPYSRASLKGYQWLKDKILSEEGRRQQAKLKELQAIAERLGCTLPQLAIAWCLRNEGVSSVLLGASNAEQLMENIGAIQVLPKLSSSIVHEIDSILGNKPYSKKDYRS

[5] = target: Voltage-gated potassium channel subunit beta-2 (Rattus norvegicus) (UniProt P62483); test: KvBeta positive modulators, primary screen, biochemical, NADPH fluorescence (AID 623;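 active means NADPH fluorescence slope more negative than the mean of all samples by about 3 SD, 99.7% confidence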;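 further: fluorescence intensity change per second fitted from 20 to 320 s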); conditions: Recombinant KvBeta, NADPH fluorescence decrease slope, 10 min; at 10 µM; stronger effect = lower value
[6] = target: Alpha-2C adrenergic receptor (Homo sapiens) (UniProt P18825); test: modulators of alpha2C/GIRK thallium flux, primary screen, cell-based, HEK293 alpha2C/GIRK1/2 (AID 624;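 active means fluorescence slope after compound addition differing from the mean of all screened samples at 99.7% confidence, in either direction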;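 further: slope of fluorescence ratio to pre-addition baseline per second over 15 to 24 s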); conditions: thallium flux BTC fluorescence, at 10 µM, actives lie on both sides
Alpha-2C adrenergic receptor (Homo sapiens), sequence (P18825 whole entry, looked up): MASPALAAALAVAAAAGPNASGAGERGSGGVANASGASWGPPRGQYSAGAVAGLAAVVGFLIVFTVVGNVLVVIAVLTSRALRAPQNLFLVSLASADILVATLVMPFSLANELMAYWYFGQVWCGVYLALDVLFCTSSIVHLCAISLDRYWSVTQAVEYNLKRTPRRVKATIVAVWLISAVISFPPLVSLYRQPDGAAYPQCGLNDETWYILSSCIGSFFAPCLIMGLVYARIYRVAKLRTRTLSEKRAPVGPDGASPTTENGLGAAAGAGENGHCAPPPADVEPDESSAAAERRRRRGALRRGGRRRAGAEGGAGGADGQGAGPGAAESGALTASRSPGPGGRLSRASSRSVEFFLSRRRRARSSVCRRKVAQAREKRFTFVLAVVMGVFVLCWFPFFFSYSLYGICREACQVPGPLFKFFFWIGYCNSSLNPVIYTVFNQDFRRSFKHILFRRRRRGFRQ

[7] = inhibitors of Sendai virus-induced IRF3 signaling, primary screen, TLR/RLR signaling modifier project, cell-based, Sendai virus stimulus, luciferase, 10K MLSCN set (AID 602276;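 active means inhibition at or above 50% at 10 µM; inactive means inhibition below 50%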;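 further: firefly luciferase from ISG56 promoter only with Renilla not read in this screen; 0% = Sendai virus plus DMSO and 100% = medium plus DMSO without virus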); conditions: HEK293 RL24 IRF3 luciferase reporter, at 10 µM, stronger effect = higher value
[8] = inhibitors of poly I:C-induced TLR3 signaling, primary screen, cell-based, poly I:C stimulus, luciferase, 10K MLSCN set (AID 602277;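 active means inhibition of the reporter signal at or above 50%; inactive means inhibition below 50%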); conditions: HEK293-TLR3 RL24 IRF3 luciferase reporter, at 10 µM, stronger effect = higher value

Row | SMILES | cell count [1] | inhibition [1] | inhibition of aggregation [2] | nuclei count [2] [%] | inhibition [3] | nuclei count [3] [%] | fluorescence slope [4] | NADPH fluorescence slope [5] | slope [6] | inhibition [7] | inhibition [8]
1 | CCCCn1c(O)c(C(C)=NC(Cc2c[nH]c3ccccc23)C(=O)OC)c(=O)[nH]c1=O (stereo not drawn) | 536 | -3.4% (inactive) | 9.6% (inactive) | 79.6 | 33.5% (inactive) | 112 | -0.499 (inactive) | 1.8e-05 (inactive) | 0.00457 (inactive) | 0.703% (inactive) | 14.9% (inactive)
2 | CN1CCN(c2nc3ccccc3c(=O)n2-c2ccccc2)CC1 | 568 | -2.3% (inactive) | -4.9% (inactive) | 70.3 | -3.5% (inactive) | 102 | -0.57 (inactive) | -2.8e-05 (inactive) | 0.00748 (inactive) | 845% [above what the read-out allows, likely interference] (active) | 50.1% (active)
3 | Cc1cccc(C2=NCC(=O)N(CC(=O)NCc3ccco3)c3sc4c(c32)CCCC4)c1 | 291 | 14.7% (inactive) | 13.6% (inactive) | 92.1 | -48.4% (inactive) | 87.3 | -0.56 (inactive) | -8.4e-05 (inactive) | 0.00582 (inactive) | 14.4% (inactive) | 49.8% (inactive)
4 | CCCNC(=O)c1c(N)n(Cc2ccc3c(c2)OCO3)c2nc3ccccc3nc12 | 699 | -14.7% (inactive) | -5.3% (inactive) | 104 | -9.2% (inactive) | 107 | -0.559 (inactive) | -2.1e-05 (inactive) | 0.00324 (inactive) | 19.3% (inactive) | 24.3% (inactive)
5 | CN(C)CCN=Cc1c(O)n(-c2cccc3ccccc23)c(=O)[nH]c1=O | 569 | 0% (inactive) | -6.8% (inactive) | 107 | 25.9% (inactive) | 110 | -0.419 (inactive) | -4.5e-05 (inactive) | 0.00451 (inactive) | 14% (inactive) | 11.3% (inactive)
6 | C=CCn1c(O)c(C(C)=NCc2cccnc2)c(=O)[nH]c1=O | 364 | -1% (inactive) | 15.3% (inactive) | 96 | -99.8% (inactive) | 162 | -0.429 (inactive) | -4.2e-05 (inactive) | 0.00457 (inactive) | 9.61% (inactive) | 32.6% (inactive)
7 | Cc1cnn(C2CCN(C)CC2)c1N | 791 | -7.4% (inactive) | -22.3% (inactive) | 75.4 | 0.5% (inactive) | 110 | -0.495 (inactive) | 1.3e-05 (inactive) | 0.00651 (inactive) | -8.1% (inactive) | 14.8% (inactive)
8 | O=C(c1ccncc1)C12CN3CN(CN(C3)C1)C2 | 459 | 4.5% (inactive) | 15.7% (inactive) | 104 | -155% (inactive) | 98.1 | -0.409 (inactive) | -3.9e-05 (inactive) | 0.00372 (inactive) | 10% (inactive) | 30.7% (inactive)
9 | CCOc1ccc(-n2c(O)c(C=NCCN(CC)CC)c(=O)[nH]c2=O)cc1 | 411 | -1.5% (inactive) | -1.7% (inactive) | 89.3 | -87.3% (inactive) | 125 | -0.553 (inactive) | 1.2e-05 (inactive) | 0.00486 (inactive) | 0.257% (inactive) | 1.28% (inactive)
10 | O=C(c1sc2ccccc2c1Cl)N1CCC2(CC1)OCCO2 | 388 | 2.5% (inactive) | -5.9% (inactive) | 107 | -59.7% (inactive) | 105 | -0.405 (inactive) | 3e-05 (inactive) | 0.00266 (inactive) | -10.2% (inactive) | -29.6% (inactive)
11 | COC(=O)CC1(Cc2ccccc2)C(=O)NC(=O)NC1=O | 641 | -6.3% (inactive) | 12.4% (inactive) | 78 | -73.6% (inactive) | 140 | -0.579 (inactive) | -2.7e-05 (inactive) | 0.00355 (inactive) | 17.2% (inactive) | 21.5% (inactive)
12 | N=C(N)c1c(O)n(C2CCCCC2)c(=O)n(C2CCCCC2)c1=O | 460 | -13.4% (inactive) | -10.9% (inactive) | 102 | -11% (inactive) | 89.8 | -0.502 (inactive) | -1.1e-05 (inactive) | 0.00599 (inactive) | 16.7% (inactive) | 31.3% (inactive)
13 | CC1(C)C(c2ccccc2)=NC(c2cccnc2)N1O (stereo not drawn) | 309 | 8.2% (inactive) | -17.9% (inactive) | 108 | 17.6% (inactive) | 99.6 | -0.495 (inactive) | -6.7e-05 (inactive) | 0.00634 (inactive) | 14.6% (inactive) | 25.5% (inactive)
14 | C[C@H]1CCCC(=O)CCC/C=C/c2cc(O)cc(O)c2C(=O)O1 | 420 | 6.1% (inactive) | 4.4% (inactive) | 93.9 | -42% (inactive) | 108 | -0.55 (inactive) | -7.2e-05 (inactive) | 0.00303 (inactive) | 13.5% (inactive) | 8.12% (inactive)
15 | CCC(=NCCCN1CCOCC1)c1c(O)n(Cc2ccccc2)c(=O)[nH]c1=O | 481 | 0.8% (inactive) | 8.2% (inactive) | 101 | -36.6% (inactive) | 167 | -0.629 (inactive) | -2.2e-05 (inactive) | 0.00745 (inactive) | -4.98% (inactive) | 1.2% (inactive)
16 | COC(=NC1CCCC1)C(O)c1c[nH]c2ccccc12 (stereo not drawn) | 602 | 9.7% (inactive) | 14% (inactive) | 88.5 | -22.4% (inactive) | 79.7 | -0.536 (inactive) | -2.7e-05 (inactive) | 0.00519 (inactive) | 5.75% (inactive) | 32.2% (inactive)
17 | CCC(C(=O)N1CCC2(CC1)OCCO2)c1ccccc1 (stereo not drawn) | 391 | 8.2% (inactive) | 18.1% (inactive) | 111 | -81.6% (inactive) | 99.5 | -0.381 (inactive) | -2.6e-05 (inactive) | 0.00492 (inactive) | 14.2% (inactive) | 7.25% (inactive)
18 | Nc1ccnn1C1CCNCC1 | 285 | 2.4% (inactive) | 6.2% (inactive) | 99.6 | -43.8% (inactive) | 127 | -0.541 (inactive) | 2.9e-05 (inactive) | 0.00512 (inactive) | 5.24% (inactive) | 17.3% (inactive)
19 | CCN1CCN(Cc2cc(Br)cc(OC)c2O)CC1 | 579 | 3.6% (inactive) | 20.4% (inactive) | 99.4 | -82.5% (inactive) | 123 | -0.441 (inactive) | -4e-05 (inactive) | 0.00663 (inactive) | -7.48% (inactive) | 5.42% (inactive)
20 | CN1CCN(c2c[nH]c(=O)[nH]c2=O)CC1 | 446 | 0% (inactive) | -25.3% (inactive) | 90.3 | -143% (inactive) | 105 | -0.495 (inactive) | -3.4e-05 (inactive) | 0.00648 (inactive) | 2.56% (inactive) | 19.8% (inactive)
21 | O=C1OCCC1NC1=NCCC1 (stereo not drawn) | 571 | -9.6% (inactive) | -1.8% (inactive) | 106 | -16.4% (inactive) | 101 | -0.45 (inactive) | -5e-05 (inactive) | 0.00554 (inactive) | -0.849% (inactive) | 13.5% (inactive)
22 | CCCCN1C(=O)NC(=O)C2(Cc3c(nc4c(C)cccn4c3=O)N3CCc4ccccc4C32)C1=O (stereo not drawn) | 373 | -0.5% (inactive) | -11.7% (inactive) | 106 | -176% (inactive) | 111 | -0.482 (inactive) | -4.8e-05 (inactive) | 0.0045 (inactive) | 14% (inactive) | 32.3% (inactive)
23 | CCC(=NCC1CCCO1)c1c(O)n(Cc2ccccc2)c(=O)[nH]c1=O (stereo not drawn) | 707 | -6% (inactive) | 6.5% (inactive) | 97.1 | -57.1% (inactive) | 120 | -0.512 (inactive) | -5.3e-05 (inactive) | 0.00608 (inactive) | -5.89% (inactive) | 19.3% (inactive)
24 | CCCCn1c(O)c(C(CC)=Nc2cccc(C(=O)O)c2)c(=O)[nH]c1=O | 688 | -5.8% (inactive) | 9.5% (inactive) | 86.6 | -25.6% (inactive) | 105 | -0.382 (inactive) | 2.4e-05 (inactive) | 0.00652 (inactive) | 9.53% (inactive) | 9.91% (inactive)
25 | CC(=NCCCN1CCOCC1)c1c(O)n(-c2ccccc2C)c(=O)[nH]c1=O | 377 | 3.3% (inactive) | -27.1% (inactive) | 107 | -21.8% (inactive) | 112 | -0.506 (inactive) | -3.5e-05 (inactive) | 0.00474 (inactive) | 7.9% (inactive) | 15% (inactive)
26 | CN(C)CCc1nc2ccccc2c(=O)n1-c1ccccc1 | 241 | -2.3% (inactive) | 16.8% (inactive) | 96.8 | -21% (inactive) | 124 | -0.495 (inactive) | -5e-05 (inactive) | 0.00675 (inactive) | -20.1% (inactive) | -35% (inactive)
27 | CC(C)CC12CN3CCN(CC(C3)/C1=N/O)C2 | 291 | -16.4% (inactive) | -20% (inactive) | 126 | 4.9% (inactive) | 109 | -0.496 (inactive) | -1.4e-05 (inactive) | 0.00751 (inactive) | 19.2% (inactive) | 21.5% (inactive)
28 | Cc1nc2ccccc2c(=O)n1-c1ccc(F)cc1 | 321 | -5% (inactive) | 7.1% (inactive) | 111 | -36.4% (inactive) | 111 | -0.456 (inactive) | 4.9e-06 (inactive) | 0.00327 (inactive) | 7.2% (inactive) | 36.9% (inactive)

Source: PubChem BioAssay
